{"source": "PubChem BioAssay (NCATS)", "note": "Active and inactive are the calls of the source. The rule behind the calls is not given here. Potency is the fitted concentration of half-maximal effect.", "data": [{"test_system": "HIV-1 nucleocapsid protein NCp7 (binding to TG oligonucleotide)", "test": "HIV Nucleocapsid (AID 346);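 note: potency is for inhibitors that block NC binding and lower polarization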", "conditions": "HIV-1 NC / fluorescein-TGTGTGTG probe, fluorescence polarization", "procedure,_shortened": "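HIV-1 NC (100 nM) binding to fluorescein-labelled ssDNA TG4xF (10 nM) in Hepes pH 7.5, 250mM NaCl, 1uM ZnCl2, TCEP and 2-mercaptoethanol; compounds pin-transferred, 1 hr room temperature, fluorescence polarization read on CCD imager.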", "values": [{"compound": "CCNc1ncc2nc(-c3cccs3)c(=O)n(Cc3cccs3)c2n1", "Potency": "> 20 µM (inactive)"}, {"compound": "c1ccc(CNc2ncncc2-c2ccoc2)cc1", "Potency": "> 20 µM (inactive)"}, {"compound": "N#CCCn1c(=O)cnc2cnc(Oc3cccc(Cl)c3)nc21", "Potency": "> 20 µM (inactive)"}, {"compound": "COCCn1c(=O)cnc2cnc(N3CCNCC3)nc21", "Potency": "> 20 µM (inactive)"}, {"compound": "CN(C)Cc1ccccc1-c1ccc2ncnc(N(C)C)c2c1", "Potency": "> 20 µM (inactive)"}, {"compound": "COCC(=O)N1CCC2(CCCN(c3cccc(-c4ccccc4)c3)C2)CC1", "Potency": "> 20 µM (inactive)"}, {"compound": "CN(C)c1ncc2nc(CCc3ccccc3)c(=O)n(CCc3ccccc3)c2n1", "Potency": "> 20 µM (inactive)"}, {"compound": "COc1ccc(-c2nc3cnc(OC)nc3n(Cc3cccs3)c2=O)cc1", "Potency": "> 20 µM (inactive)"}, {"compound": "Cc1cnc(CNc2nc(-c3ccoc3)nc3ccccc23)cn1", "Potency": "> 20 µM (inactive)"}, {"compound": "COCCn1c(=O)c(-c2ccc(F)cc2)nc2cnc(N(C)C)nc21", "Potency": "> 20 µM (inactive)"}, {"compound": "O=C(c1cnccn1)N1CCC2(CCCN(c3ccc(-c4ccccc4)cc3)C2)CC1", "Potency": "> 20 µM (inactive)"}, {"compound": "Cn1cccc1C(=O)N1CCC[C@@]2(CCN(Cc3cc(C(F)(F)F)cc(C(F)(F)F)c3)C2)C1", "Potency": "> 20 µM (inactive)"}, {"compound": "FC(F)(F)c1ccccc1-c1cncnc1Nc1ccccc1", "Potency": "> 20 µM (inactive)"}, {"compound": "COc1ccccc1-c1cncnc1NCc1cccs1", "Potency": "> 20 µM (inactive)"}, {"compound": "Cc1cnc(CNc2nc(-c3ccc(N(C)C)cc3)nc3ccccc23)cn1", "Potency": "> 20 µM (inactive)"}, {"compound": "O=C(c1ccncc1)N1CCC2(CCCN(c3ncccn3)C2)CC1", "Potency": "> 20 µM (inactive)"}, {"compound": "CN(C)c1nc(-c2cccnc2)nc2ccccc12", "Potency": "> 20 µM (inactive)"}, {"compound": "O=C(c1cccc(F)c1)N1CCC2(CCCN(Cc3ccccc3)C2)CC1", "Potency": "> 20 µM (inactive)"}, {"compound": "O=c1cnc2cnc(Nc3ccccc3)nc2n1C1CC1", "Potency": "> 20 µM (inactive)"}, {"compound": "CN(C)c1cc(-c2cccc(NS(C)(=O)=O)c2)ncn1", "Potency": "> 20 µM (inactive)"}, {"compound": "O=C(c1cc(C(F)(F)F)cc(C(F)(F)F)c1)N1CCC[C@@]2(CCN(c3ccncc3)C2)C1", "Potency": "> 20 µM (inactive)"}, {"compound": "c1ccc(Nc2ncncc2-c2ccoc2)cc1", "Potency": "> 20 µM (inactive)"}, {"compound": "O=C(Nc1cccc(F)c1)N1CC2(CCN(C(=O)c3cc(C(F)(F)F)cc(C(F)(F)F)c3)CC2)C1", "Potency": "> 4 µM (inactive)"}, {"compound": "O=c1c(-c2ccccc2)nc2cnc(Oc3ccccc3)nc2n1C[C@H]1CCCO1", "Potency": "> 20 µM (inactive)"}, {"compound": "Cn1c(=O)c(CCc2ccccc2)nc2cnc(N3CCNCC3)nc21", "Potency": "> 20 µM (inactive)"}, {"compound": "CN1CCN(c2ncc3nc(-c4ccc(Cl)cc4)c(=O)n(C4CC4)c3n2)CC1", "Potency": "> 20 µM (inactive)"}, {"compound": "COc1ccccc1CNc1ccnc(-c2ccc3c(c2)OCO3)n1", "Potency": "> 20 µM (inactive)"}, {"compound": "O=c1c(-c2cc(F)cc(F)c2)nc2cncnc2n1C1CC1", "Potency": "> 20 µM (inactive)"}, {"compound": "COc1cccc(-c2nc(N3CCNCC3)c3ccccc3n2)c1", "Potency": "> 20 µM (inactive)"}, {"compound": "COc1cccc(Nc2ncc3nc(C)c(=O)n(C[C@H]4CCCO4)c3n2)c1", "Potency": "> 20 µM (inactive)"}, {"compound": "CNc1ncnc2ccc(-c3ccccc3C#N)cc12", "Potency": "> 20 µM (inactive)"}, {"compound": "N#Cc1ccc(CN2CC3(CCN(C(=O)c4cccc(F)c4)CC3)C2)cc1", "Potency": "> 20 µM (inactive)"}, {"compound": "Cc1noc(C)c1C(=O)N1CCC[C@@]2(CCN(c3ccccc3)C2)C1", "Potency": "> 20 µM (inactive)"}, {"compound": "COCCn1c(=O)cnc2cnc(Nc3cccc(OC)c3)nc21", "Potency": "> 20 µM (inactive)"}, {"compound": "CN1CCN(c2ncc3nc(-c4cn(C)c5ccccc45)c(=O)n(C[C@H]4CCCO4)c3n2)CC1", "Potency": "> 20 µM (inactive)"}, {"compound": "COc1ccc(NC(=O)N2CC3(CCN(C(=O)c4ccco4)CC3)C2)cc1", "Potency": "> 20 µM (inactive)"}, {"compound": "CCNc1ncc2nc(-c3ccc(OC)cc3)c(=O)n(CCC#N)c2n1", "Potency": "> 20 µM (inactive)"}, {"compound": "COCCn1c(=O)c(-c2cc(F)cc(F)c2)nc2cnc(Oc3cccc(Cl)c3)nc21", "Potency": "> 20 µM (inactive)"}, {"compound": "CN(C)c1ncc2ncc(=O)n(C3CC3)c2n1", "Potency": "> 20 µM (inactive)"}, {"compound": "COCCn1c(=O)c(-c2ccc(F)cc2)nc2cnc(Nc3cccc(OC)c3)nc21", "Potency": "> 20 µM (inactive)"}]}]}
